Measured values taken from the supplement of paper PMC8975748.
Where a name gives a salt, the structure may show the parent alone.

What follows are compounds tested on Saccharomyces cerevisiae BY4741 SeMeCo community (assay: z-score of subpopulation abundance vs DMSO median, subpopulation auxotrophic for L; higher = larger share of this subpopulation than in DMSO controls). Conditions: 10 µM; 24 h; SM minimal medium; subpopulation (auxotrophy): L.
Procedure: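 Fluorescent four-plasmid SeMeCo (self-establishing metabolically cooperating S. cerevisiae BY4741 community; plasmids pH-mRuby2, pL-mWasabi, pU-eCFP, pM-TagRFP657) was grown 24 h in minimal SM medium with each Selleck FDA-approved drug at 10 µM in 384-well plates. Cells were fixed and imaged by high-content confocal microscopy. For each auxotrophic subpopulation (and the prototroph), a z-score gives the deviation from the DMSO vehicle-control population median.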
`C=C[C@H]1CN2CC[C@H]1C[C@H]2[C@H](O)c1ccnc2ccccc12` [Cinchonidine] was tested, and the “z-score of subpopulation abundance” value was 0.13. `CN1[C@@H]2CC[C@H]1C[C@@H](OC(=O)C(CO)c1ccccc1)C2` (some centres undefined) [Atropine sulfate monohydrate] was tested, and the “z-score of subpopulation abundance” value was -0.2. For `COc1ccc(C=O)cc1` [p-Anisaldehyde], the “z-score of subpopulation abundance” value was -0.63. With `CN1[C@@H]2CC[C@H]1C[C@@H](OC(=O)[C@H](CO)c1ccccc1)C2` [Hyoscyamine] the “z-score of subpopulation abundance” value was 0.64. For `CC[C@H]1CN2CC[C@]3(C(=O)Nc4ccccc43)[C@@H]2C[C@@H]1/C(=C\OC)C(=O)OC` [Rhynchophylline], the “z-score of subpopulation abundance” value was -0.82. For `CC[C@@H](C(N)=O)N1CCCC1=O` [Levetiracetam], the “z-score of subpopulation abundance” value was 0. For `C[N+]12CCC(CC1)C(OC(=O)C(O)(c1ccccc1)c1ccccc1)C2` (centres undefined) [Clidinium Bromide], the “z-score of subpopulation abundance” value was 0.14. With `N[C@@H]1C[C@H]1c1ccccc1` [Tranylcypromine (2-PCPA) HCl] the “z-score of subpopulation abundance” value was -0.64. With `NC(=O)CN1CCCC1=O` [Piracetam] the “z-score of subpopulation abundance” value was 1.45. With `O=C(O[C@H]1C[N+]2(CCCOc3ccccc3)CCC1CC2)C(O)(c1cccs1)c1cccs1` [Aclidinium Bromide] the “z-score of subpopulation abundance” value was -1.04. In the case of `CN1c2ccccc2C(NCCCCCCC(=O)O)c2ccc(Cl)cc2S1(=O)=O` (centres undefined) [Tianeptine sodium], the “z-score of subpopulation abundance” value is reported as -0.37. With `CC1(C)SC2C(N)C(=O)N2C1C(=O)O` (centres undefined) [6-Aminopenicillanic acid] the “z-score of subpopulation abundance” value was -0.39. `Cc1cc(C(C#N)c2ccc(Cl)cc2)c(Cl)cc1NC(=O)c1cc(I)cc(I)c1O` (centres undefined) [Closantel] was tested, and the “z-score of subpopulation abundance” value was 1.28. In the case of `CN(C)[C@@H]1C(=O)C(C(N)=O)=C(O)[C@@]2(O)C(=O)C3=C(O)c4c(O)cccc4[C@@](C)(O)[C@H]3C[C@@H]12` [Tetracycline HCl], the “z-score of subpopulation abundance” value is reported as -0.47. With `Cc1cc(O)ccc1Cl` [Chlorocresol] the “z-score of subpopulation abundance” value was -0.62. In the case of `Nc1ccncc1` [4-Aminopyridine], the “z-score of subpopulation abundance” value is reported as 0.44. `C[C@@H]1CC[C@H]2[C@@H](C)C(=O)O[C@@H]3O[C@@]4(C)CC[C@@H]1[C@]32OO4` [Artemisinin] was tested, and the “z-score of subpopulation abundance” value was -0.11. In the case of `Cn1cc(C2=C(c3cn(C4CCN(Cc5ccccn5)CC4)c4ccccc34)C(=O)NC2=O)c2ccccc21`, the “z-score of subpopulation abundance” value is reported as -1.15. In the case of `NCC(O)c1ccc(O)cc1` (racemic) [(+,-)-Octopamine HCl], the “z-score of subpopulation abundance” value is reported as -0.17. `C[CH2][Hg][S]c1ccccc1C(=O)[O-].[Na+]` [Thimerosal] was tested, and the “z-score of subpopulation abundance” value was -2.54. With `CNC1CC(N)C(O)C(OC2OC(CO)C(O)C3OC4(OC(C(N)CO)C(O)C(O)C4O)OC23)C1O` (centres undefined) [Hygromycin B] the “z-score of subpopulation abundance” value was 0.12. With `COc1ccc(C(CN(C)C)C2(O)CCCCC2)cc1` (centres undefined) [Venlafaxine] the “z-score of subpopulation abundance” value was -0.75. With `CN(C)C(=O)Oc1cccc([N+](C)(C)C)c1` [Neostigmine Bromide] the “z-score of subpopulation abundance” value was 0.65. `CC[C@H]1[C@@H]2C[C@H]3[C@@H]4N(C)c5ccccc5[C@]45C[C@@H]([C@@H]2[C@H]5O)N3[C@@H]1O` [Ajmaline] was tested, and the “z-score of subpopulation abundance” value was -0.67. `C=C(C)[C@H]1Cc2c(ccc3c2O[C@@H]2COc4cc(OC)c(OC)cc4[C@@H]2C3=O)O1` [Rotenone (Barbasco)] was tested, and the “z-score of subpopulation abundance” value was 0.46. With `O=c1cccc2n1C[C@@H]1CNC[C@H]2C1` [Cytisine] the “z-score of subpopulation abundance” value was 0.2. For `O=[N+]([O-])C(Br)(CO)CO` [Bronopol], the “z-score of subpopulation abundance” value was -0.82. For `CCN(C)C(=O)Oc1cccc([C@H](C)N(C)C)c1` [Rivastigmine Tartrate], the “z-score of subpopulation abundance” value was 1.02. `CCN1CC2(OC(=O)c3ccccc3NC(C)=O)CCC(OC)C34C1C(CC23)C1(O)CC(OC)C2CC4C1(O)C2OC` (centres undefined) [Lappaconitine] was tested, and the “z-score of subpopulation abundance” value was 0.34. For `CC[C@@]1(O)C(=O)OCc2c1cc1n(c2=O)Cc2cc3ccccc3nc2-1` [Camptothecin], the “z-score of subpopulation abundance” value was -0.35. `C#C[C@]1(O)C=C[C@H]2[C@@H]3CCC4=CC(=O)CC[C@@H]4[C@H]3CC[C@@]21CC` [Gestodene] was tested, and the “z-score of subpopulation abundance” value was 0.46. For `C=CN1CCCC1=O.II` [Povidone iodine], the “z-score of subpopulation abundance” value was 0.47. `O=c1[nH]c2ccccc2n1CCCN1CCC(n2c(=O)[nH]c3cc(Cl)ccc32)CC1` [Domperidone] was tested, and the “z-score of subpopulation abundance” value was 0.55. With `Oc1cccc2cccnc12` [8-Hydroxyquinoline] the “z-score of subpopulation abundance” value was -1.01.
